Compound activity (PubChem BioAssay)
An excerpt weighted towards active compounds, which were near 3.3% of everything screened.
PI5P4K alpha inh: qHTS for Inhibitors of phosphatidylinositol 5-phosphate 4-kinase (PI5P4K) | Phosphatidylinositol 5-phosphate 4-kinase type-2 alpha (Homo sapiens), P48426 | PI5P4Kalpha enzyme, ADP-Glo luminescence, 60 min; stronger effect = lower value | max response, % | actives 1.2% (n = 330,000); active means max response of -50% or lower; inconclusive means between -30% and -50%; inactive means -30% or higher; further: value at the top dose of about 77 µM; on the % scale 0 is the no-effect control and ±100 the full control effect
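ADP-Glo luminescence end-point read after a 60 min room-temperature kinase reaction of PI5P4Kalpha plus substrate, initiated with ATP at 5 microM final. Buffer: 0.038 M HEPES pH 7.4, EGTA, 0.1% CHAPS, 5% DMSO.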
DRD3 agonist: qHTS of D3 Dopamine Receptor Agonist: qHTS; D(3) dopamine receptor (Homo sapiens), P35462; max activation, %; D3R DiscoveRx beta-arrestin cells, luminescence, 90 min; actives 0.58% (n = 410,000); AID 652048, 2013; in the data active means max activation above about 30%; further: 0% is about no effect
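Agonist-mode cell screen: cells plated at 1500/well and incubated overnight at 37 °C, then exposed to library compounds for 90 min at 37 °C. Detection reagent was added for 30–60 min at room temperature, and luminescence was read.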
PI4K2A inh: qHTS for small molecular inhibitors of PI4K2A | AID 1346378, 2018 | actives 0.13% (n = 420,000) | Phosphatidylinositol 4-kinase type 2-alpha (Homo sapiens), Q9BTU6 | activity change, negative = inhibition, % at 76.9 µM | purified PI4K2A, ADP-Glo luminescence, 1 h; stronger effect = lower value; in the data active means activity change below about -50%; inconclusive means mostly about -30% to -49%;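 further: -100% = wells without enzyme as full effect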
Target sequence (Q9BTU6 whole entry, looked up): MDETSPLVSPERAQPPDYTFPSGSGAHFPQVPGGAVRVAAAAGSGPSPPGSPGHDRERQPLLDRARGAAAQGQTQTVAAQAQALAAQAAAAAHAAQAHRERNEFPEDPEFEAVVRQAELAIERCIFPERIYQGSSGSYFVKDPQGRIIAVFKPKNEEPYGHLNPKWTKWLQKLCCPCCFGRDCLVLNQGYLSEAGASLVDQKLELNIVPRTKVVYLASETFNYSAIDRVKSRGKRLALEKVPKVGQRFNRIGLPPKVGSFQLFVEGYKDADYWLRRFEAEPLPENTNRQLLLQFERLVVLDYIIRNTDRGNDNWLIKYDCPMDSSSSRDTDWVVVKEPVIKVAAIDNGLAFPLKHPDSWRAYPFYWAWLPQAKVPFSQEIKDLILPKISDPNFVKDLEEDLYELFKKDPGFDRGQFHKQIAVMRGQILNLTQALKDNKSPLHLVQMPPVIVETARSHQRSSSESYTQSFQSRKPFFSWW
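PI4K2A activity was measured by ADP-Glo luminescence: enzyme (4 ug/mL stock) and phosphatidylinositol (1.2 mM stock) in Tris pH 7.5/MgCl2/EGTA/Triton X-100 buffer were reacted with ATP (300 microM stock) for one hour at ambient temperature.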
LDHA inh: qHTS assay for inhibitors of human lactate dehydrogenase; L-lactate dehydrogenase A chain (Homo sapiens), P00338; purified LDHA, NADH/diaphorase-resazurin fluorescence; stronger effect = lower value; activity change, % (values are at about 110 or 230 µM); actives 0.15% (n = 480,000); in the data active means activity change below about -30%; inconclusive means mostly about -25% to -30%;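 further: plate controls were DMSO wells for no effect and wells without enzyme for full effect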
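LDH5 2 nM; NADH 0.06 mM, pyruvate 0.2 mM; 200 mM Tris pH 7.4, EDTA, Tween-20; 5 min RT. Detection: diaphorase 0.133 mg/mL + resazurin 37 µM, fluorescence ex540/em590 at 0 and 20 min; normalized to enzyme-free and DMSO wells.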
D3 antag: qHTS of D3 Dopamine Receptor Antagonist: qHTS | D(3) dopamine receptor (Homo sapiens), P35462 | D3R cells, DiscoveRx beta-arrestin luminescence, antagonist mode; stronger effect = lower value | max response, negative = inhibition, % | actives 2.5% (n = 360,000); in the data active means max response below about -50%; inconclusive means no clear call, values can overlap the other calls; further: on the % scale 0 is the no-effect control and ±100 the full control effect
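Cells plated overnight at 1500 cells/well, then exposed to library compounds with dopamine controls for 90 minutes at 37 degrees C. DiscoveRx reagent added for 30–60 minutes at room temperature; luminescence read, quantitative HTS format.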
The depositor's hits bear a star; ? = inconclusive; nt = not tested or not shown; ! = not active in a repeat.

SMILES	PI5P4K alpha inh	DRD3 agonist	PI4K2A inh	LDHA inh	D3 antag
CC1(C)CC(=O)C2=C(C1)OC(N)=C(C#N)C2c1cc2c(cc1[N+](=O)[O-])OCO2 (configuration not stated)	-79.7*	-6.9	-1.3	7.2	-24.9
COCc1cc(C)nc(SCC[N+](C)(C)CC(=O)Nc2cccc(C)c2)c1C#N	2.9	-7.6	-9.3	-8.1	-1.6
COCCN1Cc2cc3cc(C)ccc3nc2SC1=Nc1ccc(OC)cc1	5.6	5.9	-1.9	-4.2	4.0
O=C(NC1CCCC1)C(c1ccc(F)cc1)N1CCC(O)(c2ccc(Cl)cc2)CC1 (configuration not stated)	1.4	-15.3	0.1	3.0	-93.0*
CCOc1cc(/C=N/Nc2cc(C)nc(-n3nc(C)cc3C)n2)ccc1O	7.0	-41.3	6.9	0.8	-174.9*
O=C(O)c1ccc(-n2cccc2/C=N\NC(=O)c2cc3cc(Br)ccc3o2)cc1	-92.7*	9.4	-10.0	-5.5	3.4
COc1ccccc1N1CCN(C(=O)C2CCN(C(=O)c3ccccc3Cl)CC2)CC1	0.0	10.9	2.3	0.3	0.0
CN(CCC#N)C(=O)CSc1ncc(-c2ccccc2)o1	nt	nt	nt	7.3	nt
Cc1ccc(NC(=O)NCc2nc(-c3ccccc3)oc2C)c(Cl)c1	nt	nt	nt	-0.9	nt
CC(C)Cn1c(N2CCN(CCCc3ccccc3)CC2)nc2c1c(=O)[nH]c(=O)n2C	nt	nt	nt	1.1	nt
Cc1cc2nc(-c3ccc(SCc4ccc(C(=O)O)cc4)nc3)[nH]c2cc1C	-64.2*	-6.6	0.2	-7.2	-0.9
N#CCOC(=O)c1c[nH]c2ccccc12	nt	nt	nt	-7.2	nt
COc1cc(Br)c(CN(C)CC(=O)N2c3ccccc3NC(=O)CC2C)cc1OC (configuration not stated)	nt	nt	nt	-0.9	nt
O=C(COc1ccc2c(-c3ccccc3)cc(=O)oc2c1)NC1CCCCC1	nt	nt	nt	-0.6	nt
O=C(OCc1ccccc1)N1CCC2CC1c1cc(-c3cc4ccccc4o3)ccc12 (configuration not stated)	7.8	-3.0	-3.9	-33.4*	8.8
Cc1cc(C)cc(C(O)c2ncc(-c3ccc4ccccc4c3)[nH]2)c1 (configuration not stated)	6.3	-12.4	-1.1	-10.6	-55.9*
CN(C)c1ccc(Cc2cc3c(O)ccc(O)c3cc(Cc3ccc(N(C)C)cc3)c2=O)cc1	-84.4*	-1.8	-56.4*	39.4	-51.1*
COc1cc(NS(=O)(=O)c2ccc(NC(=S)NC(=O)CC(C)C)cc2)nc(OC)n1	0.1	-8.2	-1.8	3.4	-85.4*
COC(=O)c1ccc(C23CC4(C2)[C@H](CN(Cc2cccnc2)[C@@H]4c2ccccc2)C3c2ccccc2)cc1 (some centres not stated)	-3.4	47.1*	-2.7	-2.8	-28.2
CCCCCCCC/C=C\CCCCCCCC(=O)OC[C@@H](O)[C@H]1OC[C@H](O)[C@H]1O	nt	9.2	nt	nt	nt
O=c1[nH]c(CN(Cc2cccs2)CC2CCCO2)nc2scc(-c3ccccc3)c12 (configuration not stated)	nt	nt	nt	10.2	nt
COC(=O)c1ccccc1NC(=O)CN1CCOCC1	10.2	0.6	-4.5	-1.2	7.5
CCS(=O)(=O)N1CCN(C(=O)c2cccnc2)CC1	nt	3.0	1.0	-5.1	27.4
COc1ccc(N=C2NC(=O)S/C2=C\c2ccc(N(C)C)cc2)cc1	-5.8	-15.8	-4.7	-3.7	-66.0*
CCNC(=O)C1CCCN(C(=O)c2ccc(OC)c(OC)c2)CC1 (configuration not stated)	-1.7	79.3*	1.7	-2.1	19.8
SMILES	PI5P4K alpha inh	DRD3 agonist	PI4K2A inh	LDHA inh	D3 antag
O=C(Nc1ccc(F)cc1)Nc1nnc([C@@H]2C[C@H](O)[C@@H](CO)O2)s1	3.6	62.0*	-2.4	-7.7	-3.6
CN(c1ccc(F)cc1)S(=O)(=O)c1ccc2[nH]cc(C(=O)O)c(=O)c2c1	-12.9	-4.5	-14.5	-30.1*	8.9
O=C(OCc1ncc(-c2ccccc2)o1)c1ccc(Cl)nc1	nt	nt	nt	16.6	nt
O=C1c2cccc3cccc(c23)C(=O)N1CC1CCN(CC(O)COc2ccc3ccccc3c2)CC1 (configuration not stated)	-1.3	-16.5	5.1	0.9	?
C=CCc1cccc(OC)c1OCCOCCn1ccnc1	15.9	3.3	0.1	-15.6	8.7
CC1(CC(=O)N/N=C/c2cc([N+](=O)[O-])c(O)cc2O)OCCO1	-64.1*	-11.0	0.5	4.5	-22.8
O=C(NC(c1ccc(Cl)cc1)c1ccsc1)C1CCN(Cc2ccc(Oc3ccccc3)cc2)CC1 (configuration not stated)	0.5	-17.6	-0.9	-9.0	-64.4*
CC(CCc1ccc(O)cc1)NC1C2CC3CC(C2)CC1C3 (configuration not stated)	-5.0	7.1	-2.1	-2.5	-56.1*
CCC1NC(=S)N(C2CCCCC2)C1=O (configuration not stated)	nt	-0.2	2.3	-1.4	-14.4
Cc1ccc(C(=O)O)c(Cl)n1	nt	nt	nt	-4.1	nt
COc1cccc(=O)c2c(C)n(-c3cc(C)cc(C)c3)c(C)c12	-14.7	5.8	0.4	-0.2	-65.4*
Cc1ccc(CC(=O)NCCN2CCOCC2)cc1	1.2	58.0*	-5.9	-4.5	-8.0
Cc1ccc(COC(=O)c2nn(-c3ccccc3)nc2N)cc1	13.8	-2.5	5.4	2.3	15.1
CCN(CC(=O)NC)C(=O)CCc1ncc(-c2ccc(Cl)cc2)o1	nt	nt	nt	7.0	nt
COc1cccc2c1OCC(CN1CCN(Cc3ccccc3)C(CCO)C1)=C2 (configuration not stated)	0.5	-20.3	-0.5	-0.3	-93.6*
Cc1nc2ccc(NC(=O)c3ccc(F)cc3F)cc2c(=O)[nH]1	nt	nt	-11.6	nt	nt
O=S(=O)(NCc1ccnc(OCc2ccccc2)c1)N1CCOCC1	nt	nt	nt	-6.2	nt
CCC(Sc1nc2ccncc2[nH]1)C(=O)Nc1cc(Cl)ccc1C (configuration not stated)	-6.6	35.5*!	0.6	-1.8	151.8
CCOc1ccc2c(=O)c(Oc3ccc(C(=O)OC)cc3)coc2c1	nt	nt	nt	-13.5	nt
Cc1ccc2oc(/N=C(\N)NC(=O)C(C)(C)C)nc2c1	-0.9	-13.6	-4.5	-5.6	-52.2*
OC1c2cc(Cl)ccc2-c2c(Cl)cc(Cl)cc21 (configuration not stated)	10.8	2.8	-2.0	-17.0	8.1
CCCn1c(=S)[nH]c2sc3c(c2c1=O)CCCC3	-12.7	4.2	2.3	-8.3	-3.9
CCCCNCCOCCOc1ccc(Cl)cc1Br	16.2	-23.9	5.1	-18.2	-87.1*
C(=C\c1ccccc1)/CN1CCN(C(c2ccccc2)c2nnnn2Cc2ccccc2)CC1 (configuration not stated)	-4.4	-18.5	0.4	-3.3	-70.5*
CCOC(=O)C1(Cc2ccc(OC)cc2)CCN(C(=O)C2=CCCC2)CC1	-94.5*	7.8	5.5	0.4	1.9
COc1ccc(/C=C/C(=O)Nc2ccc(Cl)c(Cl)c2)cc1	nt	-18.7	0.2	-10.7	nt
